Results: PubChem BioAssay (NCI)
The panel holds about 83,000 compounds, 20% with a hit somewhere; the sample as a whole holds those more often.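 Percent growth is the endpoint: 0 to 100 indicates growth inhibition (40 means 60% inhibition), 0 means no net growth, and negative values indicate cell death.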 Unmarked numbers belong to inactive results. Calls of active or inactive are those of the source. Rule for the calls: active = growth percent below 10; inactive = the rest.

Tests used:
Experiment in all cases: NCI-60 one-dose screen, 48 h (100 = growth as untreated, 0 = no growth, -100 = all killed)
Conditions in all cases: 10 µM unless noted
T-47D breast = tested on: T-47D breast
BT-549 breast = tested on: BT-549 breast
MDA-MB-435 melanoma = tested on: MDA-MB-435 melanoma
SW-620 colon = tested on: SW-620 colon
MCF7 breast = tested on: MCF7 breast
HCT-116 colon = tested on: HCT-116 colon
HCC-2998 colon = tested on: HCC-2998 colon
KM12 colon = tested on: KM12 colon

SMILES	growth (T-47D breast)	growth (BT-549 breast) [%]	growth (MDA-MB-435 melanoma)	growth (SW-620 colon)	growth (MCF7 breast)	growth (HCT-116 colon)	growth (HCC-2998 colon)	growth (KM12 colon)
O=C(Cc1ccc([N+](=O)[O-])cc1)Oc1ccccc1	109%	106	122%	114%	107%	114%	106%	118%
C#CCO[C@H]1CC[C@H](OCC#C)[C@@H]2[C@H]1[C@H]1C[C@@H]3[C@@]4(C)CCC[C@@](C)(C(=O)OC)[C@@H]4CC[C@@]23C=C1C(C)C	94.6%	106	106%	103%	90.5%	70.4%	94.6%	78%
CCN(CC)c1cc(C)c(Cc2c(OC)ccc3ccccc23)cc1C	82.3%	105	104%	86.1%	90.9%	86.2%	100%	98.1%
Cc1cc(N)cc(C)c1-c1c(Br)cc(N)cc1Br	36.3%	35.8	-44.3% (active)	34.5%	27.1%	23.3%	42.3%	23.8%
Cc1ccc(OC2=C(C#N)C(=N)N3C(=NN2)Sc2c(C)ccc(C)c23)cc1	84.8%	105	106%	102%	91%	106%	106%	106%
O=C1CCCN1C1CCN2CCCc3cccc1c32 (stereo not drawn)	94.1%	134	108%	108%	96.9%	101%	105%	109%
O/N=C1\c2ccccc2-c2ccc(Br)cc21	97.2%	115	113%	119%	91.1%	114%	102%	115%
CCNCCCn1c2c(c3ccc(Cl)cc3c1=O)C(=O)c1cc(OC)cnc1-2	16.6%	39.8	68.1%	-64.5% (active)	-64.9% (active)	-95.8% (active)	68%	32.8%
COc1ccccc1CNCCCN1C(=O)c2ccc3c4c(ccc(c24)C1=O)C(=O)N(CCCNCCCN)C3=O	-21.6% (active)	55	-69.4% (active)	-7.85% (active)	-42.7% (active)	-1.03% (active)	-5.58% (active)	1.76% (active)
C=C1C(=O)O[C@H]2[C@H]1CC/C(COC(=O)NCc1[nH]nc3ccccc13)=C\CC[C@@]1(C)O[C@@H]21	37.4%	24.3	37.3%	-28.9% (active)	17.9%	-80.7% (active)	87.5%	55.8%
CCCCCCCCCCCCC1CCC(=O)O1 (stereo not drawn)	74.1%	96.5	98.8%	90.3%	93.4%	95.2%	104%	100%
COc1cc(NC(=O)CSc2nc3ccc(Cl)cc3c(=O)n2-c2ccccc2)cc(OC)c1OC	85.4%	78.9	101%	101%	99.1%	92.5%	106%	100%
CC1=C(O)C(=O)CC1	103%	89	98.1%	108%	91.8%	105%	99.7%	104%
O=C(N/N=C/c1ccc([N+](=O)[O-])o1)c1ccc(O)cc1	44.2%	59.4	-79.5% (active)	18.2%	26.1%	11.4%	62.9%	33%
COc1cc(Nc2ncccc2/C=C/C(=O)c2cc(OC)c(OC)c(OC)c2)cc(OC)c1OC	34.1%	100	61.4%	71.9%	9.35% (active)	60.6%	93.5%	71.1%
COc1cc(/C=C\c2cc(/C=C\c3ccc(O)c(OC)c3)n(C(=O)Nc3ccc(C(F)(F)F)cc3)n2)ccc1O	47.4%	19	27.8%	18%	22.9%	-53.7% (active)	103%	41.4%

SMILES	growth (T-47D breast)	growth (BT-549 breast) [%]	growth (MDA-MB-435 melanoma)	growth (SW-620 colon)	growth (MCF7 breast)	growth (HCT-116 colon)	growth (HCC-2998 colon)	growth (KM12 colon)
COc1cc(C2CC(c3ccccc3)=NN2C=O)ccc1Oc1nc2c(c(=O)n(C)c(=O)n2C)n1C (stereo not drawn)	69.7%	95.7	56.8%	97.9%	72.3%	79.9%	77.6%	74.7%
CCN(CC)CC(=O)Nc1c(C)cc(C(=O)NN)cc1C	90.8%	117	101%	101%	98.3%	102%	107%	98.9%
COc1cc(/C=C2\CN(C(=O)OC(C)(C)C)C/C(=C\c3ccc(O)c(OC)c3)C2=O)ccc1O	92.1%	85.4	99.4%	99.9%	85.9%	68.6%	106%	99.1%
O=C1/C=C/[C@@H](O)[C@@H]2C[C@@H](O)C[C@H]2/C=C/CCC[C@H]([C@@H](O)CO)O1	81.8%	75.8	83%	104%	45.1%	93.8%	84.6%	63.5%
COc1ccc(C(=O)OC2C(OC3C(O)COC(O[C@H]4C[C@H]5[C@@H]6CC=C7C[C@@H](O)CC[C@]7(C)[C@H]6CC[C@]5(C)[C@H]4[C@H](C)C(=O)CCC(C)C)C3OC(=O)C(C)C)OCC(O)C2O)cc1 (stereo partly drawn)	-1.53% (active)	14.6	-1.62% (active)	-19.5% (active)	3.21% (active)	10.3%	59%	36.3%
Cc1nn(-c2cccc(Cl)c2)c(C)c1N=Nc1ccc(Br)cc1	80.5%	97.6	99.8%	103%	89.4%	89.5%	100%	100%
CCCCOC(=O)c1cc(O)c(O)c(O)c1	61%	67.4	74.8%	80.2%	84.9%	64.9%	92.5%	69%
NC(=S)N1N=C(c2ccc(Cl)cc2)CC1c1cc2ccccc2[nH]c1=O (stereo not drawn)	89.2%	102	104%	108%	95.5%	103%	111%	114%
COc1ccc(C(=O)N2N=C(c3ccc(F)cc3)CC2c2cn(-c3ccccc3)nc2-c2ccccc2)cc1 (stereo not drawn)	50.6%	77.3	62.5%	47.3%	33.7%	7.49% (active)	85.7%	50.6%
S=C(Nc1ccc(Cl)cc1)Nc1ccc(Cl)cc1 (tested in a mixture with another compound)	11.6%	12.8	3.6% (active)	11.8%	7.15% (active)	0.154% (active)	17.8%	3.43% (active)
COc1cc(CN(CCC(O)N2CCCC2=O)Cc2ccc3c(c2)OCO3)cc(OC)c1OC (stereo not drawn)	96%	101	103%	108%	96.8%	92.4%	113%	105%
Nc1c(N)c2ccccc2c2ccccc12	104%	112	107%	103%	98.3%	114%	103%	116%
O=C1c2cccc3cccc(c23)C(=O)N1CCCCCCCCCCN1C(=O)c2cccc3cccc(c23)C1=O	97.7%	114	104%	104%	86.9%	117%	112%	109%
CC(C)c1cccc(C#N)c1	95.7%	102	101%	107%	95.1%	101%	102%	111%
CCCNCCC(C)=O	98.7%	106	94.7%	97.6%	106%	109%	99.6%	112%
